Assay outcomes deposited in PubChem by National Center for Advancing Translational Sciences (NCATS).
HT1080-NT tox = kills 2HG-producing HT-1080-NT fibrosarcoma cells. Potency, µM (series often up to 46.1 µM), inactives show at the top dose activity, negative = less viability, actives largely listed as cytotoxic. HT-1080-NT fibrosarcoma viability, CellTiter-Glo ATP luminescence, 48 h. 360,000 tested, 1.6% active;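 also: NT is the 2HG producing partner of a matched IDH1 knockdown line; potency is read from the fitted curve at half-maximal effect; 0% = DMSO-treated cells and -100% = media-only wells without cells; nearly all actives have a fitted effect of over 55% in size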
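Fibrosarcoma NT cells, 750 per well in 5% FBS RPMI, were exposed to compound for 48 hours. Viability: CellTiter-Glo luminescence.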
DT40 TDP1 CPT = DT40-hTDP1 cell growth loss with CPT; chicken DT40 Tdp1-/-;hTDP1 cells + 20 nM CPT, ATP luminescence, 48 h; Potency, µM (top dose mostly 46.2 µM), for the others: at the top dose activity change, negative = growth inhibition, actives largely listed as inhibitors; 420,000 tested, 12% active; AID 686979; also: potency is read from the fitted curve at half-maximal effect; nearly all actives have a fitted effect of over 55% in size
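Chicken DT40 Tdp1-/- cells complemented with human TDP1, 400 cells/well, exposed to compounds plus 20 nM camptothecin for at least 48 h at 37 C; viability read as ATP content by CellTiter-Glo luminescence.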
DT40 TDP1 no CPT = qHTS for Inhibitors of human tyrosyl-DNA phosphodiesterase 1 (TDP1): qHTS in cells in absence of CPT | DT40 Tdp1-/- hTDP1 cells, no CPT, ATP luminescence, 48 h | Potency, µM (top dose mostly 46.2 µM), for inactives: top-dose activity change, negative = growth inhibition, usual class: inhibitors | 420,000 tested, 15% active | AID 686978, 2013; also: potency is read from the fitted curve at half-maximal effect; nearly all actives have a fitted effect of over 55% in size
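Compound effects on proliferation are scored in DT40 Tdp1-/-;hTDP1 cells in the absence of CPT. ATP levels (CellTiter-Glo luminescence) are recorded after a ≥48 hr, 37 °C incubation.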
HT1080 IDH1KD tx = toxicity to HT-1080 IDH1 knockdown cells (counter line) | HT-1080 IDH1 knockdown viability, ATP luminescence, 48 h | AID 686971 | Potency, µM (highest dose often 46.1 µM), inactives show at the highest dose activity, negative = toxicity, hits mostly cytotoxic | 360,000 tested, 2% active;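 also: potency is read from the fitted curve at half-maximal effect; 0% = DMSO wells and -100% = cell-free medium wells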
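Assay cells: HT-1080 with IDH1 knockdown, 750 per well, RPMI/5% FBS. Exposure: 48 h at 37 °C following 2 h pre-incubation. Read: CellTiter-Glo luminescence; fitted concentration-response, curve class assigned.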
IL-1B inflam inh = inflammasome signaling inhibition, IL-1 beta readout; THP-1 LPS/ATP IL-1B secretion, AlphaLISA, 16 h; hits give low values; activity change, % at 57.5 µM; 360,000 tested, 4.7% active; in the data active = activity change below about -50%; inconclusive = mostly about -30% to -49%
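THP-1 cells pretreated 1 hr with compounds (up to 57.5 uM final), then stimulated with LPS (250 ng/mL final) plus ATP (1.25 mM final); secreted IL-1B measured by AlphaLISA after 16 hr, decreased signal indicating inhibition.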
* hit, by the source's call; ? = inconclusive; . = no result shown. Only some compounds are listed: those with a hit (about 19% of all), similar ones and a draw of the others. Unless noted, calls follow the shape of the dose curve; as a rule, active = well fitted curve in the direction sought with a large enough effect; inconclusive = small, poorly fitted or top-dose-only effect, or another doubt; inactive = no such curve, though single readings can be large; an effect the other way counts as inactive or inconclusive. Unless noted, % is scaled to controls: 0 for no effect and ±100 for the full control effect.

SMILES | HT1080-NT tox | DT40 TDP1 CPT | DT40 TDP1 no CPT | HT1080 IDH1KD tx | IL-1B inflam inh
CCC(C)(C)C1CCc2[nH]nc(C(=O)NCCCNC(=O)OC(C)(C)C)c2C1 (centres undefined) | -6% | ? | 18µM* | -4% | 48
C[C@@H](CO)NC(=O)c1nc[nH]c1C(=O)N[C@H](C)c1ccccc1 | 5% | 2% | -1% | 0% | -4
COc1ccc(-c2c[n+](CC(=O)c3cccs3)c3n2CCC3)cc1 | -9% | 26µM* | 16µM* | -15% | -29
COc1ccccc1CN1CCCC(CN(CCN(C)C)C(=O)C2CCCC2)C1 (centres undefined) | 1% | -2% | 1% | -19% | -52*
Cc1ccc(CN2CCC(C(=O)c3ccc(F)cc3)CC2)cc1 | -2% | -15% | ? | -7% | ?
CC12CCC(=O)C=C1CCC1C2C(O)CC2(C)C1CCC2(O)C(=O)COC(=O)COCC(=O)O (centres undefined) | ? | 12% | -12% | ? | -50*
CCOc1ccc(NC(=O)c2c(Nc3ccccc3C)sc(C(=O)c3ccccc3)c2N)cc1 | . | ? | 12µM* | . | .
CC(C)Cn1c2c(c(O)c(C(=O)Nc3nccs3)c1=O)CCCC2 | 4% | 16µM* | ? | ? | 8
COc1ccc(OCCC(=O)OCC(=O)NCc2ccc(F)cc2)cc1 | 24% | -2% | -3% | 27% | 10
Fc1c(F)c(-n2nnc3ccccc32)c(F)c(F)c1Cl | 12% | 0% | -20% | 8% | -3
COc1cc(/C=C2/OC(=O)c3cc([N+](=O)[O-])ccc32)cc(OC)c1OC | -6% | -19% | -13% | -1% | 13
COc1ccc(NC(=S)N/N=C/c2ccc(F)cc2)cc1OC | 14% | ? | ? | 11% | -2
COc1ccc(/C=N/Nc2nc(-c3cccnc3)nc3ccccc23)c(OC)c1 | -27% | ? | ? | -8% | 12
Nc1ccccc1SC1CC(=O)N(c2ccccc2Cl)C1=O (centres undefined) | -3% | -4% | -26% | -1% | -3
Cc1cc2nc(-c3cccc(NC(=O)c4cccc5ccccc45)c3)oc2cc1C | . | -17% | -16% | . | .
Fc1ccc(NC(=S)N/N=C/c2ccc(F)c(F)c2)cc1 | 0% | 4.1µM* | 6.5µM* | 11% | 31
CSc1nc(N)nc(SCC(=O)C(C)(C)C)c1C#N | 3% | ? | 23µM* | -2% | -14
CCOc1ccc(CCNC(=O)C2CCN(Cc3nc(-c4ccccc4C)oc3C)CC2)cc1OCC | . | -29% | -13% | . | .
CS(=O)(=O)c1ccc(Cl)c(NC(=O)CCl)c1 | ? | 5.8µM* | 10µM* | ? | -100*
CCC(Sc1nc2cc(OC)c(OC)cc2c(=O)n1Cc1ccc(Cl)cc1)C(=O)NCCOC (centres undefined) | . | -4% | -7% | . | .
Nc1cc(OC(=O)c2ccc(F)cc2)nn1S(=O)(=O)c1ccccc1 | -5% | 4% | -22% | -12% | 19
COc1cc(-c2nc3cnccn3c2Nc2ccc(C)cc2)ccc1O | ? | ? | ? | 16µM* | 65
CCCC(C)CO (centres undefined) | . | 5% | -2% | . | 0
Cc1ccn(CC(=O)N2CCCC(N3CCN(c4cccc(C(F)(F)F)c4)CC3)C2)n1 (centres undefined) | -5% | ? | ? | -3% | -2
NC(=O)NC(CC(=O)NCc1ccc2c(c1)OCO2)c1ccccc1Cl (centres undefined) | -12% | 2% | -5% | 2% | 12
SMILES | HT1080-NT tox | DT40 TDP1 CPT | DT40 TDP1 no CPT | HT1080 IDH1KD tx | IL-1B inflam inh
COc1ccccc1CNc1ncnc2c1nc1n2CCCC1 | . | ? | 8.2µM* | . | .
C[C@H]1CN([C@@H](C)CO)C(=O)c2cc(Br)cnc2O[C@H]1CN(C)C(=O)C1CC1 | 22% | 6% | 15% | 8% | 20
O=C(NCc1cccnc1)c1cc(C2CCCN(S(=O)(=O)c3cccs3)C2)on1 (centres undefined) | 9% | -29% | -23% | 14% | 4
Cc1cc(Cl)c2oc(C(=O)N3CCN(C(=O)c4ccco4)CC3)c(C)c2c1 | -17% | 16µM* | ? | -8% | -7
Cc1ncoc1C(=O)N1CCCC(N2CCN(c3ccccc3F)CC2)C1 (centres undefined) | -2% | -3% | 14% | 0% | 34
N#CCC(C(=O)c1cccnc1)c1ccccc1 (centres undefined) | 0% | -9% | -2% | 2% | 2
O=C(CSc1ccccc1C(=O)O)NC1CCCCCCC1 | 6% | 1% | 0% | 13% | 11
COc1ccc(CNC(=O)c2ccc(-n3ccnc3)c3ccoc23)cc1OC | 2% | 18µM* | ? | -4% | -16
CCc1nnc(NC(=O)c2cc(Cl)ccn2)s1 | -28% | 2.9µM* | 2.6µM* | ? | 53
O/N=C(/C[n+]1ccsc1)c1ccc(I)cc1 | . | 5µM* | 3.5µM* | . | .
Nc1nnc(CC(=O)N/N=C/c2ccc(-c3ccc(F)cc3)o2)s1 | 16% | 6% | -16% | 9% | -51*
O=c1cc(O)c2sc(Nc3ccc(F)c(Cl)c3)nc2[nH]1 | -1% | 3.3µM* | 3.7µM* | 10% | 21
COc1cc2[nH]c(=O)n(CCC(=O)N3CC=C(c4ccccc4)CC3)c(=O)c2cc1OC | 2% | 2% | -3% | 18% | 13
CCN(Cc1ccccc1)S(=O)(=O)c1ccc(C(=O)N(CCCN(C)C)c2nc3cc4c(cc3s2)OCO4)cc1 | ? | ? | -27% | ? | -73*
CC(=O)N1CCc2cc(S(=O)(=O)NCCC3=CCCCC3)ccc21 | -9% | 9.2µM* | 2.6µM* | 21µM* | 1
CCOC(=O)c1nc2cc3n(c(CC(C)C)c-2c1C)CC(C)=C3C | 13% | 21µM* | ? | 7% | -2
COc1cc(CNC2CCCCCCC2)cc(Cl)c1OC | -10% | ? | ? | ? | -80*
CCNC(=O)c1ccc(C)c(-n2c(C)nc3cccnc32)c1 | . | 4% | -1% | . | .
COc1cc(-c2cc(C(=O)Nc3cccc(S(=O)(=O)N(C)C)c3)c3ccccc3n2)cc(OC)c1OC | ? | -2% | -24% | ? | 19
COc1ccc(NC(=S)c2ccccc2)cc1 | 3% | -8% | -22% | 7% | -82*
